# Results reported in the supplement of paper PMC4166925.
# ± gives the standard deviation of the averaged measurements. Whole data set: some 33,000 sequences, median “E-score (dimensionless, -0.5 to 0.5)” near -0.049, cut for the highest 2% near 0.37. Many of the other results were omitted from the sample, so the highest values are more common in it than they were.
# Test system: T1, PmTbr T-box DNA-binding domain (GST fusion)
# T1 sequence: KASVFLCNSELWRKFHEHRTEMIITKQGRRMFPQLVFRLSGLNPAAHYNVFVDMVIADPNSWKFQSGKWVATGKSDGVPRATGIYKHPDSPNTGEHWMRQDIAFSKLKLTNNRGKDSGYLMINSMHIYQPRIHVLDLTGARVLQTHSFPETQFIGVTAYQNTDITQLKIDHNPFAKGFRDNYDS
# Assay: PBM E-score of 8-mer (E-score (dimensionless, -0.5 to 0.5)); Tbr is Tbrain of the sea star Patiria miniata (Pm) or the sea urchin Strongylocentrotus purpuratus (Sp); higher = stronger binding preference
# Details: the construct has about 5 more residues each side
# Procedure, shortened: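 Primer extension turned Universal Agilent oligonucleotide arrays double-stranded. They were incubated with 200 nM protein in PBS (pH 7.5); the protein was a GST-fused Tbr T-box DNA-binding domain expressed in BL21 E. coli at 20 °C and purified on glutathione. Every ungapped 8-mer was scored from the scanned, quantified probe intensities, and the Universal PBM Analysis Suite gave each an enrichment E-score averaged over duplicate arrays.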
row,Sequence,PBM E-score of 8-mer
1,GGGCGCGA,0.409 ± 0.02
2,TCGCTTCA,0.177 ± 0.02
3,CTTCACAA,0.225 ± 0.058
4,AAAATCGT,0.158 ± 0.078
5,CTCAGAGA,-0.262 ± 0.012
6,CCTCACAC,0.475 ± 0.005
7,CCTCGCAC,0.42 ± 0.014
8,CTTGACAC,0.43 ± 0.023
9,CTAAGTGA,0.225 ± 0.032
10,ACTTTTAC,-0.0251 ± 0.02
11,AAACCTTG,-0.132 ± 0.0072
12,CGTGCTAG,0.287 ± 0.027
13,AACCTTGG,-0.183 ± 0.041
14,AATTGGTC,-0.139 ± 0.051
15,CACCTGGA,0.366 ± 0.025
16,ATCGCAGG,0.0806 ± 0.064
17,AGTTGGCG,0.229 ± 0.039
18,CCCAACAC,0.385 ± 0.0085
19,CGTGACAC,0.398 ± 0.02
20,AGATGTTC,0.0612 ± 0.07
21,AGTTGCGA,0.412 ± 0.0052
22,AGTTGTTG,0.195 ± 0.0086
23,GGGTGTAC,-0.0259 ± 0.052
24,GCACCTGC,0.395 ± 0.018
25,TACCCATA,-0.104 ± 0.024

row,Sequence,PBM E-score of 8-mer
1,ACTTGTAA,0.0472 ± 0.082
2,CTGACAAC,0.257 ± 0.012
3,GCGTGTTA,0.336 ± 0.036
4,CACGGGTC,0.0871 ± 0.051
5,CTCGGGAC,-0.18 ± 0.058
6,AAATAACC,0.0174 ± 0.057
7,GCTAACCC,0.00156 ± 0.0032
8,CAGAACCA,-0.232 ± 0.018
9,CACATTTC,0.3486 ± 0.0015
10,AGGCGAGC,-0.25 ± 0.068
11,ACCTGGCA,0.288 ± 0.011
12,AGTTGTCA,0.4064 ± 0.0017
13,AAAGGTAA,-0.21 ± 0.041
14,CGAGATCC,0.0268 ± 0.01
15,CCAGTGCG,0.133 ± 0.074
16,GTGCCAAA,0.421 ± 0.017
17,ACATTTCA,0.125 ± 0.0075
18,GCACCTAA,0.373 ± 0.016
19,GGTAACAC,0.43 ± 0.0044
20,GATCACAC,0.451 ± 0.014
21,CCGCCCCA,-0.155 ± 0.064
22,ACGTGTGA,0.4818 ± 0.0022
23,CGCAGCCA,0.00214 ± 0.11
24,ACACCAAG,0.35 ± 0.005
25,ACGAAGTG,0.291 ± 0.018

row,Sequence,PBM E-score of 8-mer
1,CACGTGAA,0.176 ± 0.044
2,CTTGGAAA,-0.0932 ± 0.023
3,ACAAGTGC,0.249 ± 0.005
4,ACACCTGG,0.466 ± 0.0053
5,ATGCTCGG,0.00834 ± 0.022
6,AATTGGGA,-0.0137 ± 0.033
7,GGAAGCAC,-0.23 ± 0.015
8,ACACCCTA,0.383 ± 0.018
9,CGCGAACG,0.375 ± 0.017
10,CTATCACC,0.431 ± 0.0063
11,TGAGCAAA,0.0705 ± 0.069
12,AAGGTGGC,0.383 ± 0.021
13,CGCCTAAG,0.0221 ± 0.02
14,AATCAACA,0.231 ± 0.033
15,ATGCTATA,-0.182 ± 0.01
16,ACGTGACG,0.346 ± 0.0083
17,GTGACAAA,0.428 ± 0.029
18,TACCTCAA,-0.132 ± 0.028
19,GCAGGTGA,0.4392 ± 0.002
20,CGTGGCAA,0.122 ± 0.044
21,GCCCACTA,-0.0431 ± 0.011
22,ACAGGGCG,0.0776 ± 0.037
23,CCGCGAAA,0.305 ± 0.027
24,CCTGACAA,0.207 ± 0.027
25,CACTTGCG,0.376 ± 0.019

row,Sequence,PBM E-score of 8-mer
1,GGTCGATA,0.0375 ± 0.069
2,GGCACCCA,0.217 ± 0.018
3,CTAGTGCA,0.173 ± 0.0046
4,CGTTGTTA,0.157 ± 0.043
5,GCAACACC,0.455 ± 0.0097
6,AAAGCGTG,0.2812 ± 0.0023
7,TCGTGAAA,0.279 ± 0.018
8,CCTTCACG,0.213 ± 0.0063
9,CCCCTTAG,-0.195 ± 0.0038
10,TATTCCGA,-0.274 ± 0.013
11,CCGCACCA,0.187 ± 0.0087
12,TACAACGA,-0.18 ± 0.034
13,CGCAGGCC,-0.171 ± 0.036
14,ACACTTAT,0.387 ± 0.0076
15,CACAACAC,0.387 ± 0.02
16,GTCTCTCA,0.0943 ± 0.0041
17,AGCAACAA,0.0934 ± 0.021
18,CTTCCCCC,-0.166 ± 0.07
19,AGTGTTTG,0.275 ± 0.036
20,TAGTGATA,0.245 ± 0.035
21,GGTGCCAC,0.398 ± 0.015
22,GGCGAATA,0.0105 ± 0.026
23,CTGTGTTA,0.158 ± 0.045
24,ATATAGCG,0.0197 ± 0.053
25,GGCGTGAC,0.386 ± 0.017

row,Sequence,PBM E-score of 8-mer
1,ACGTAATA,-0.234 ± 0.071
2,GGTGCTCA,-0.112 ± 0.025
3,ACTCGCAC,0.4 ± 0.0077
4,AATGGTCG,-0.249 ± 0.14
5,CTCACAAC,0.3462 ± 0.0029
6,TAGGGCCA,-0.155 ± 0.032
7,ATGCCAAC,0.0888 ± 0.00082
8,CAATGGAA,-0.144 ± 0.028
9,AGTGTCGG,0.38 ± 0.0074
10,ATGGGTAC,-0.173 ± 0.035
11,CGATCCAG,-0.0702 ± 0.018
12,AGAACATG,-0.102 ± 0.0022
13,ACACTTAA,0.362 ± 0.031
14,AATAGACT,-0.175 ± 0.072
15,CGTCCCAG,-0.151 ± 0.0033
16,AGTGAGGG,-0.0175 ± 0.1
17,ACTTTTCT,0.0687 ± 0.099
18,AGGCGACG,0.268 ± 0.0026
19,ACCCTCAA,0.0906 ± 0.052
20,CGTTAGCA,0.394 ± 0.012
21,ACGCGAAC,0.203 ± 0.043
22,CAAGAGTG,0.154 ± 0.047
23,CCAGCTGA,-0.0424 ± 0.022
24,CCTTATGC,-0.139 ± 0.041
25,ATACCTAT,-0.0294 ± 0.018

row,Sequence,PBM E-score of 8-mer
1,ATCCTTCA,-0.143 ± 0.044
2,TCAAATGA,-0.203 ± 0.019
3,ACGACACT,0.298 ± 0.0045
4,CACCCCCC,0.165 ± 0.06
5,CCACTTAG,-0.0105 ± 0.01
6,TAACACAA,0.313 ± 0.0094
7,GACCACCA,-0.142 ± 0.031
8,TCCTTAGA,-0.289 ± 0.043
9,ATGTCGGA,-0.0551 ± 0.054
10,CACAGGTC,0.15 ± 0.028
11,TATGGTGA,0.074 ± 0.043
12,ACGCATTC,0.0134 ± 0.0026
13,CGGTGTAA,0.131 ± 0.037
14,CCCACCAA,-0.112 ± 0.048
15,CGTTATCC,-0.058 ± 0.009
16,GTTTCGCA,0.3685 ± 0.0028
17,GATGCCAC,0.182 ± 0.072
18,AAAAGTGC,0.2475 ± 0.00082
19,CTGTGTCA,0.216 ± 0.027
20,AACCTACC,-0.0696 ± 0.071
21,CCTTCTCC,-0.0679 ± 0.015
22,GGTACGAC,-0.0493 ± 0.042
23,ACAACAAT,0.109 ± 0.024
24,ACGTGTAG,0.118 ± 0.015
25,CCTTTCGA,-0.06 ± 0.02

row,Sequence,PBM E-score of 8-mer
1,GAAGTGTA,0.293 ± 0.028
2,ATCACGCC,0.372 ± 0.017
3,ACCTATTG,0.129 ± 0.034
4,AGTTAGCA,0.32 ± 0.023
5,CCACCCCC,0.00912 ± 0.024
6,GAGCGCGA,0.291 ± 0.019
7,CGACGGGA,-0.129 ± 0.036
8,ACCGACAA,-0.0367 ± 0.05
9,CAACACTA,0.323 ± 0.04
10,GAAATAGA,-0.125 ± 0.036
11,CCTGTGAA,0.306 ± 0.0045
12,GTGGGCCA,-0.191 ± 0.031
13,GAAGTGAA,0.219 ± 0.011
14,GCGTGCCA,0.163 ± 0.015
15,ATTAACAG,0.143 ± 0.048
16,GGTAGAGA,-0.124 ± 0.0055
17,AACAAGCT,-0.168 ± 0.035
18,CAGGTGCC,0.4 ± 0.0072
19,ACACCTTA,0.4762 ± 0.00075
20,AAGGCGAT,0.0522 ± 0.036
21,GCCATTCA,0.104 ± 0.018
22,AACGCCTC,0.362 ± 0.007
